In PubChem BioAssay (NCATS):
Inconclusive results are not listed. Unmarked numbers belong to inactive results. Active and inactive are the calls of the source. Calls come from the whole dose curve; as a rule, active = well fitted cell-killing curve with a large enough effect; inconclusive = small, poorly fitted or top-dose-only effect; inactive = flat fitted curve, though single readings scatter.

test: Identifying Small Molecule Inhibitors of Pancreatic Cancer Stem Cells (SN12C, Adherent) (AID 1259358); conditions: viability/growth inhibition; series mostly up to 46.1 µM; viability (percent of control): at the top concentration;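 note: cell survival measured after 48 h of compound exposure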
Procedure, shortened: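 Pre-formed 14-day tumor spheroids or adherent cells dosed and incubated 48 h, 37C, 5% CO2. Viability assessed by CellTiter-Glo.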
Potency is the fitted concentration of half-maximal effect.

| Compound | viability (percent of control) | Potency |
| --- | --- | --- |
| COc1ccc(-c2oc3cc(OC)ccc3c2C(=O)c2ccc(C#N)cc2)cc1 | 92.2% |  |
| COc1cccc2cc(-c3nc(C4CCC(C(=O)O)CC4)n4ncnc(N)c34)[nH]c12 (configuration not stated) |  | 0.833 µM (active) |
| CS(=O)(=O)c1ccc(C(=O)Nc2ccc(Cl)c(-c3ccccn3)c2)c(Cl)c1 | 107% |  |
| Cc1cc(Nc2nc(N[C@@H](C)c3ncc(F)cn3)ncc2Cl)n[nH]1 | 104% |  |
| CC1(C)SCCN(S(=O)(=O)c2ccc(OCC#CCO)cc2)[C@@H]1C(=O)NO | 112% |  |
| COc1cc2nccc(Oc3ccc(NC(=O)NC4CC4)c(Cl)c3)c2cc1C(N)=O |  | 18.7 µM (active) |
| CC(=O)NC(C)c1ccc(Oc2ccc(OC(C)C)cc2)cc1 (configuration not stated) | 104% |  |
| Nc1nccc(-c2ccc3noc(-c4ccc(Cl)cc4)c3c2)n1 | 109% |  |
| Cc1cc(SCc2sc(-c3ccc(C(F)(F)F)cc3)nc2C)ccc1OCC(=O)O | 106% |  |
| COc1cc(F)c(F)c(Nc2ccc(I)cc2F)c1NS(=O)(=O)C1(C[C@H](O)CO)CC1 |  | 20.9 µM (active) |
| CC1(C)CNc2cc(NC(=O)c3cccnc3NCc3ccncc3)ccc21 | 108% |  |
| CC(C)OC(=O)C1=CN(C(=O)c2ccc(F)c(F)c2)CC(C)(C)c2c1[nH]c1ccccc21 | 95.5% |  |
| Cc1c(C)c2c(c(C)c1O)CCC(C)(COc1ccc(CC3SC(=O)NC3=O)cc1)O2 (configuration not stated) | 107% |  |
| COc1ccc2c3n(c(=NC(=O)c4cccnc4)nc2c1OC)CCN3 |  | 3.72 µM (active) |
| NC(=O)c1ccc(I)c([N+](=O)[O-])c1 | 109% |  |
| CCOc1cc(C=C2C(=O)N(c3ccccc3)N=C2C)cc(Cl)c1OCC(=O)OC | 114% |  |
| CS(=O)(=O)c1cccc(CNc2nc(Nc3ccc4c(c3)CCC(=O)N4)ncc2C(F)(F)F)c1 | 107% |  |
| COc1ccc2nc(S(=O)Cc3ncc(C)c(OC)c3C)[nH]c2c1 (configuration not stated) | 77.7% |  |
| COc1nc(-c2ccc3c(c2)OCO3)n(-c2ccc(NC(=O)CSc3ccccc3)cc2)n1 | 95.2% |  |

| Compound | viability (percent of control) | Potency |
| --- | --- | --- |
| Cc1[nH]c(=O)c(C#N)cc1-c1ccc2nccn2c1 | 121% |  |
| CCN(CC)CCCC(C)Nc1nc(C)cc(Nc2ccc3nc(C)cc(N)c3c2)n1 (configuration not stated) | 72.8% |  |
| O=C(C=Cc1ccc(/C=C/C(=O)Nc2ccc(C3=NCCN3)cc2)cc1)Nc1ccc(C2=NCCN2)cc1 | 108% |  |
| CCCc1nn(C)c2c(=O)[nH]c(-c3cc(S(=O)(=O)N4CCN(C)CC4)ccc3OCC)nc12 | 115% |  |
| Cc1n[nH]c(C)c1Cc1sc2c(c1C(=O)N1C[C@H](O)CO1)c(=O)n(C)c(=O)n2CC(C)C | 121% |  |
| CC(C)(Sc1ccc(CCN(CCCCC2CCCCC2)C(=O)NC2CCCCC2)cc1)C(=O)O | 102% |  |
| Cc1c(CCOc2ccc(C(=O)O)cc2)c2cc(Cl)ccc2n1C(c1ccccc1)c1ccccc1 | 96.2% |  |
| OC(CN1CCC(Cc2ccc(F)cc2)CC1)c1ccc(Cl)cc1 (configuration not stated) | 81.1% |  |
| Cc1cc(C=c2sc3nc4ccccc4n3c2=O)c(C)n1-c1ccccc1 | 103% |  |
| CC(C)C[C@H](NC(=O)[C@@H](O)[C@H](N)Cc1ccccc1)C(=O)O | 104% |  |
| CC(c1cc2ccccc2s1)N(O)C(N)=O (configuration not stated) | 114% [at 92.2 µM] |  |
| NC(=O)C1CCCc2c1[nH]c1ccc(Cl)cc21 (configuration not stated) | 105% |  |
| O=C1CCCC2=C1C(c1[nH]ncc1Cl)N=C(Nc1nc3ccccc3o1)N2 (configuration not stated) | 114% |  |
| CS(=O)(=O)Oc1ccc2c(NC(N)=O)c(C(=O)c3ccc(Cl)cc3Cl)oc2c1 | 108% |  |
| Cc1cnc(Nc2ccc(OCCN3CCCC3)cc2)nc1Nc1cccc(S(=O)(=O)NC(C)(C)C)c1 | 100% |  |
| O=C(O)c1ccc(-c2c[nH]c3ccc(-c4ccccc4)cc23)cc1C1CCCC1 | 82.4% |  |
| N#Cc1ccc(C(c2ccc(C#N)cc2)n2cncn2)cc1 | 109% |  |
| C[C@]12CC[C@H](O)CC1=CC[C@@H]1[C@H]2CC[C@]2(C)C(c3cccnc3)=CC[C@H]12 | 99.3% |  |
